Laboratory results as given in PubChem BioAssay (Tox21).
Several values for one entry are separate records, joined by “and”; a condition that tells them apart may be missing. Equal values may be shown once. Where a structure was tested more than once in an assay, its records may differ in their call. Activity calls are given as the source filed them. Unless noted, calls come from the whole dose curve; as a rule, active = well fitted curve in the direction sought with a large enough effect in the repeat runs; inconclusive = weak or mixed curves; inactive = no such curve, though single readings can be large; an effect the other way counts as inactive or inconclusive.

Experiments:
[1] = qHTS assay to identify small molecule antagonists of the glucocorticoid receptor (GR) signaling pathway - cell viability counter screen (AID 720693); note: nearly all actives have a fitted effect of over 55% in size
[2] = qHTS assay for identifying genotoxic compounds that show differential cytotoxicity against isogenic chicken DT40 cell lines with known DNA damage response pathways - Rev3 mutant cell line (AID 743014); note: nearly all actives have a fitted effect of over 55% in size; note: potency is the fitted concentration of half-maximal effect
[3] = qHTS assay for identifying genotoxic compounds that show differential cytotoxicity against isogenic chicken DT40 cell lines with known DNA damage response pathways - Rad54/Ku70 mutant cell line (AID 743015); note: nearly all actives have a fitted effect of over 60% in size; note: potency is the fitted concentration of half-maximal effect
[4] = qHTS assay to identify small molecule antagonists of the androgen receptor (AR) signaling pathway - cell viability counter screen (AID 743033; note: nearly all actives have a fitted effect of over 45% in size)
[5] = qHTS assay to identify small molecule antagonists of the androgen receptor (AR) signaling pathway using the MDA cell line - cell viability counter screen (AID 743041; note: nearly all actives have a fitted effect of over 45% in size)
Method in brief: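 MDA-kb2 AR-luc human breast carcinoma cells (MMTV-luciferase, AR/GR responsive) were treated with compounds plus R1881 agonist for 16 h at 37 °C. Viability was read as CellTiter-Fluor fluorescence in the same wells as the reporter assay.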

[6] = qHTS assay to identify small molecule antagonists of the thyroid receptor (TR) signaling pathway - cell viability counter screen (AID 743064); note: nearly all actives have a fitted effect of over 50% in size; note: potency is the fitted concentration of half-maximal effect
Method in brief: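 Rat GH3 pituitary tumor cells stably expressing two TR response elements driving luciferase were plated, rested 4 h, then dosed with library compounds and T3 (1 nM final). After 23.5 h at 37 °C, CellTiter-Fluor was added for 30 min and fluorescence recorded.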

[7] = qHTS assay to identify small molecule antagonists of the thyroid receptor (TR) signaling pathway (AID 743065); note: nearly all actives have a fitted effect of over 55% in size; note: potency is the fitted concentration of half-maximal effect
Method in brief: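 GH3.TRE-Luc rat pituitary cells carrying two TR response elements driving luciferase were plated for 4 h, given compound plus 1 nM T3 (final), and incubated 23.5 h at 37 C. ONE-Glo luminescence measured reporter inhibition; CellTiter-Fluor fluorescence tracked cytotoxicity.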

[8] = target: Estrogen receptor (Homo sapiens) (UniProt P03372); assay: qHTS assay to identify small molecule antagonists of the estrogen receptor alpha (ER-alpha) signaling pathway (AID 743069; active = well fitted curve in the direction sought with a large enough effect in the signal ratio in the repeat runs, not every such curve was filed as active; inconclusive = weak or mixed curves, or effect the other way; inactive = no such curve, though single readings can be large or run the other way; the % refers to the signal ratio)
Method in brief: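 HEK293 cells stably carrying an ER-alpha-UAS-bla beta-lactamase reporter were pre-cultured overnight in 2% charcoal-stripped FBS medium. Test compounds in DMSO were added together with 17beta-estradiol for 18 hr at 37C. Read-out was fluorescence after 2 hr with LiveBLAzer B/G FRET substrate at room temperature.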

[9] = qHTS assay to identify small molecule antagonists of the estrogen receptor alpha (ER-alpha) signaling pathway - cell viability counter screen (AID 743074; calls by dose curve; note: nearly all actives have a fitted effect of over 45% in size)
[10] = target: Estrogen receptor (Homo sapiens) (UniProt P03372); assay: qHTS assay to identify small molecule agonists of the estrogen receptor alpha (ER-alpha) signaling pathway (AID 743075; calls by dose curve; note: potency is the fitted concentration of half-maximal effect)
[11] = target: Estrogen receptor (Homo sapiens) (UniProt P03372); assay: qHTS assay to identify small molecule agonists of the estrogen receptor alpha (ER-alpha) signaling pathway using the BG1 cell line (AID 743079); note: nearly all actives have a fitted effect of over 20% in size; note: potency is the fitted concentration of half-maximal effect
[12] = qHTS assay to identify small molecule antagonists of the estrogen receptor alpha (ER-alpha) signaling pathway using the BG1 cell line (AID 743080; calls by dose curve;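 note: BG1 cells stimulated with 17beta-estradiol alongside compound; series mostly up to about 70 µM; nearly all actives have a fitted effect of over 25% in size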)
Method in brief: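 Luminescence from a 4×ERE-luciferase reporter in BG1-Luc-4E2 cells served as read-out. Cells, pre-cultured 5 days in stripped-serum phenol-red-free medium, were exposed to compound with 17beta-estradiol co-stimulation for 21.5 h at 37 C.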

[13] = qHTS assay to identify small molecule antagonists of the estrogen receptor alpha (ER-alpha) signaling pathway using the BG1 cell line - cell viability counter screen (AID 743081);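 note: compound given together with 17beta-estradiol as the ER stimulus; series mostly up to about 70 µM; nearly all actives have a fitted effect of over 45% in size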
Aromatase (Homo sapiens) = Aromatase (Homo sapiens) (UniProt P11511); assay: qHTS assay to identify aromatase inhibitors (AID 743083); note: series mostly up to about 70 µM; nearly all actives have a fitted effect of over 55% in size
[14] = test system: thyroid hormone receptor (rat, GH3 cells); assay: qHTS assay to identify small molecule agonists of the thyroid receptor (TR) signaling pathway (AID 743066; calls by dose curve)
[15] = target: Androgen receptor (Homo sapiens) (UniProt P10275); assay: qHTS assay to identify small molecule antagonists of the androgen receptor (AR) signaling pathway (AID 743035; active = well fitted inhibition curve with a large enough effect in the signal ratio in the repeat runs, not every such curve was filed as active; inconclusive = weak or mixed curves, or effect the other way; inactive = no such curve, though single readings can be large or run the other way; the % refers to the signal ratio)
Method in brief: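 HEK293 cells stably carrying UAS-beta-lactamase reporter, 2,000/well, given compounds plus R1881 agonist and incubated 16 h at 37C. LiveBLAzer B/G FRET substrate then added for 2 h at room temperature before fluorescence reading.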

[16] = target: Androgen receptor (Homo sapiens) (UniProt P10275); assay: qHTS assay to identify small molecule antagonists of the androgen receptor (AR) signaling pathway using the MDA cell line (AID 743042; note: nearly all actives have a fitted effect of over 55% in size)
Method in brief: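 MDA-kb2 cells (human breast carcinoma, stably carrying an MMTV-luciferase reporter responsive to AR and GR) were plated at 3,000 cells/well and preincubated 5 hr at 37C, then given compound plus R1881 agonist for 16 h. ONE-Glo luminescence was read.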

[17] = target: Androgen receptor (Homo sapiens) (UniProt P10275); assay: qHTS assay to identify small molecule agonists of the androgen receptor (AR) signaling pathway (AID 743036; active = well fitted activation curve with a large enough effect in the signal ratio in the repeat runs, with a control signal flat, not every such curve was filed as active; inconclusive = weak or mixed curves, or effect the other way; inactive = no such curve, though single readings can be large or run the other way; the % refers to the signal ratio)
Method in brief: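 Quantitative HTS of the Tox21 10K library in HEK293 cells bearing a stably integrated UAS-controlled beta-lactamase reporter. Compound exposure lasted 16 h at 37C. Reporter activity was detected by FRET substrate fluorescence after 2 h at room temperature.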

[18] = qHTS assay for identifying genotoxic compounds that show differential cytotoxicity against isogenic chicken DT40 cell lines with known DNA damage response pathways - wild type cell line (AID 743012); note: nearly all actives have a fitted effect of over 60% in size
Method in brief: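 Wild-type DT40 cells (300/well) exposed to compounds for 40 hours at 37 C/5% CO2. Viability read by CellTiter-Glo luminescence after 30 min at room temperature.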

Measured: Potency

Sequence of Aromatase (Homo sapiens) (P11511 whole entry, looked up): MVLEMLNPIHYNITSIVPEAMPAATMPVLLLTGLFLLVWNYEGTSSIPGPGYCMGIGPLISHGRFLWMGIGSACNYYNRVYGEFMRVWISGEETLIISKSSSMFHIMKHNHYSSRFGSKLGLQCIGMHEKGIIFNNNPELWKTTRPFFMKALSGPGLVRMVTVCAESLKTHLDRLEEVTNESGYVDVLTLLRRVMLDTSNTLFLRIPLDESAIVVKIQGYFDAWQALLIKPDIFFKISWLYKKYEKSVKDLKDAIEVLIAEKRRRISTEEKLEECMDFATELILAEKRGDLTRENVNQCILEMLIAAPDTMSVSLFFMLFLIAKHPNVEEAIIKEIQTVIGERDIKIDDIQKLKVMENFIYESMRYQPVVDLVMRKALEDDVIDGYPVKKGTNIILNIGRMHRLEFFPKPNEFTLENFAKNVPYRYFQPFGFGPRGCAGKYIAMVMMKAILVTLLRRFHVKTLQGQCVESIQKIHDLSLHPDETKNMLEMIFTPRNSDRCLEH
Sequence of Androgen receptor (Homo sapiens) (P10275 whole entry, looked up): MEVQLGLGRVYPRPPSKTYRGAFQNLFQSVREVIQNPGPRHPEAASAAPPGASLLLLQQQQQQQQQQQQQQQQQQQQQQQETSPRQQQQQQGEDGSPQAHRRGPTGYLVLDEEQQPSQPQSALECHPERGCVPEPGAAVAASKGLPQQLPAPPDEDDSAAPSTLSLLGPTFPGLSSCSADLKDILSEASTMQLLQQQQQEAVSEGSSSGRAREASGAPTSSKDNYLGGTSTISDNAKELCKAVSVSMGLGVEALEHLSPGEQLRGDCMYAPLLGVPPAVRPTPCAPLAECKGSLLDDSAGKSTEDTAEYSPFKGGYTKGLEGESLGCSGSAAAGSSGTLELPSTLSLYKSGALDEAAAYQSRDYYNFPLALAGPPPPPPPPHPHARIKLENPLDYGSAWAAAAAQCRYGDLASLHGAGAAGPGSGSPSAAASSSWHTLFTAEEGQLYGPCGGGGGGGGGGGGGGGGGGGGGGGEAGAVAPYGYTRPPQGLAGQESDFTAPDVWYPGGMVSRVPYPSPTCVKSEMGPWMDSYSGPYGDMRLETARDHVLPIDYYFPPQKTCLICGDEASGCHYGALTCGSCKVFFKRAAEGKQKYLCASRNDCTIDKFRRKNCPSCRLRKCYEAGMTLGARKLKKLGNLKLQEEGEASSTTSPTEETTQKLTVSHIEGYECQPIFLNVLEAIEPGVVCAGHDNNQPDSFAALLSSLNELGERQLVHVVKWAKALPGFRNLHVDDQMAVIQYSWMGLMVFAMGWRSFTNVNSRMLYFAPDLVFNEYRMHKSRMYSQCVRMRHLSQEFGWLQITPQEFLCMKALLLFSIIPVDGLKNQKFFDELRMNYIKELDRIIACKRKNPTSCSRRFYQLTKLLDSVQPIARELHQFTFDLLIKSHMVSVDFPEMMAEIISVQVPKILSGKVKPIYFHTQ
Sequence of Estrogen receptor (Homo sapiens) (P03372 whole entry, looked up): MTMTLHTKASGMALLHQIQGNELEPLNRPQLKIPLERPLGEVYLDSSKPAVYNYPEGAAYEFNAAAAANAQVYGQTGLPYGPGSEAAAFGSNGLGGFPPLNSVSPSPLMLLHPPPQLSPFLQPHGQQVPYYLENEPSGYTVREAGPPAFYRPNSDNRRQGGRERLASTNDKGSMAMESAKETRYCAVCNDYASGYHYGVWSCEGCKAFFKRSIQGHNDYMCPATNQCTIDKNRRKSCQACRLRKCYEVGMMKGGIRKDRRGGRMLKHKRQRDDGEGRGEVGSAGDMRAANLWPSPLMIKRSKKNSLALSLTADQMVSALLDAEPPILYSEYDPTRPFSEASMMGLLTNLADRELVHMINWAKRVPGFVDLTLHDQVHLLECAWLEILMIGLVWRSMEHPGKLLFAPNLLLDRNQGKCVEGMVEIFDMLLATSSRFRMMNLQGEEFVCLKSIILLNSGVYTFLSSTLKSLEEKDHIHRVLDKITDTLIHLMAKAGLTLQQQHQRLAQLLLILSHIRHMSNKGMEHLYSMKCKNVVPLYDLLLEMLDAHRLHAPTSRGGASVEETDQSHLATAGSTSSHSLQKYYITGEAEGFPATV

OCCC1CCCCN1 (stereo not given)
not listed: [14] | [15] | [16] | [17] | [18]
inactive: all other assays above

Cc1ccc(C(C)c2ccc(C)c(C)c2)cc1C
not listed: [7] | [15] | [16] | [17] | [18]
inactive: all other assays above

C[Si](C)O[Si](C)(C)O[Si](C)(C)O[Si](C)C
not listed: [14] | [15] | [16] | [17] | [18]
inactive: all other assays above

Cc1ccccc1N=Nc1ccc(N=Nc2c(O)ccc3ccccc23)c(C)c1
active: [10] 10.7 µM [inconclusive] | [11] 8.41 µM
not listed: [3] | [13] | [15] | [16] | [17] | [18]
inactive: all other assays above

Cc1ccc(C(N)=O)cc1N
not listed: [3] | [15] | [16] | [17] | [18]
inactive: all other assays above

COCCOCCOCCOCCOC
not listed: [17] | [18]
inactive: all other assays above

Cc1occc1S
active: [2] 61.1 µM
not listed: [3] | [7] | [14] | [15] | [16] | [17] | [18]
inactive: all other assays above

O=C(/C=C/c1ccc(O)c(O)c1)O[C@@H]1C[C@](O)(C(=O)O)C[C@@H](O)[C@H]1O
inactive: [1] | [2] | [4] | [5] | [6] | [7] | [14] | [9] | [13]

CCN(CC)CCOc1ccc2c(c1)C(=O)c1cc(OCCN(CC)CC)ccc1-2
active: [2] 2.66 µM | [3] 5.96 µM
inactive: [1] | [4] | [5] | [14] | [9] | Aromatase (Homo sapiens)

CCOC(=O)CC(=O)c1cc(F)c(Cl)nc1Cl
not listed: [15] | [16] | [17] | [18]
inactive: all other assays above

Cn1sccc1=O
active: [2] 3.06 µM | [3] 4.86 µM | [6] 30.6 µM | [7] 30.6 µM
inactive: [1] | [5] | [8] | [9] | [10] | [12] | [13] | Aromatase (Homo sapiens)

O=S(=O)(O)c1ccc(O)c2ncccc12
not listed: [4] | [6] | [7] | [13] | [15] | [16] | [17] | [18]
inactive: all other assays above

NC[C@H]1O[C@H](O[C@H]2[C@H](O)[C@@H](O[C@H]3O[C@H](CO)[C@@H](O)[C@H](N)[C@H]3O)[C@H](N)C[C@@H]2N)[C@H](O)[C@@H](O)[C@@H]1O
inactive and 1.89 µM (active): [6]
inactive: [1] | [2] | [4] | [5] | [14] | [9] | [12] | [13] | Aromatase (Homo sapiens)

CCCCCCOC(=O)CCC
inactive: [1] | [2] | [3] | [4] | [5] | [6] | [13] | Aromatase (Homo sapiens)

Nc1nc(N)c(-c2ccccc2)s1
not listed: [8] | [10] | [11] | [12] | [15] | [16] | [17] | [18]
inactive: all other assays above

CCCCCCCCC(CO)CCCCCC (stereo not given)
not listed: [15] | [16] | [17] | [18]
inactive: all other assays above

CC(=O)/C(C)=C/C1C(C)=CCCC1(C)C (stereo not given)
not listed: [7] | [14] | [15] | [16] | [17] | [18]
inactive: all other assays above

O=C(NS(=O)(=O)/C=C/c1cccs1)c1ccc(F)cc1Br
active: [11] 68.6 µM
not listed: [3] | [4] | [8] | [10] | [12] | [15] | [18]
inactive: all other assays above

COC(Cc1ccccc1)OC
not listed: [6] | [8] | [11] | [15] | [16] | [17] | [18]
inactive: all other assays above

CN1CCC(=C2c3ccccc3CCc3sccc32)CC1
active: [2] 15 µM | [3] 11.9 µM | [6] 21.1 µM | [7] 26.6 µM
inactive: [1] | [5] | [8] | [9] | [10] | [12] | [13] | Aromatase (Homo sapiens)

COc1cc(C(C)(C)C)c(O)c(C(C)(C)C)c1
inactive: [1] | [5] | [14] | [9] | [13]
active: [2] 27.3 µM | [3] 30.6 µM

Cc1c(Cn2ccnc2)c2ccccc2n1CCC(=O)O
inactive: [1] | [2] | [3] | [4] | [5] | [6] | [7] | [14] | [13] | Aromatase (Homo sapiens)

CC(C(=O)O)c1ccc(-c2ccccc2)c(F)c1 (stereo not given)
4.52 µM (active) and inactive: [11]
not listed: [15] | [16] | [17] | [18]
inactive: all other assays above

CC[C@H](C)[C@H](N)C(=O)O
not listed: [2] | [15] | [16] | [17] | [18]
inactive: all other assays above

CC(C)c1ccc2c(C(C)C)cc(C(C)C)c(S(=O)(=O)O)c2c1
active: [7] 63.2 µM
not listed: [6] | [17] | [18]
inactive: all other assays above

OCC1CC2CC1C1CCC(CO)C21 (stereo not given)
active: [2] 54.5 µM
not listed: [3] | [5] | [15] | [16] | [17] | [18]
inactive: all other assays above

Nc1nc(N)c2nc(CNc3ccc(C(=O)N[C@@H](CCC(=O)O)C(=O)O)cc3)cnc2n1
active: [2] 13.3 µM | [3] 23.7 µM and 1.4 nM | [7] 0.0571 µM
not listed: [15] | [16] | [17] | [18]
inactive: all other assays above

O=c1c2ccccc2nnn1CCl
not listed: [15] | [16] | [17] | [18]
inactive: all other assays above

CCCCOc1ccc(CC(=O)NO)cc1
inactive: [1] | [4] | [5] | [6] | [7] | [14] | [13] | Aromatase (Homo sapiens)
active: [2] 12.7 µM

CC(=O)/C=C/C1C(C)=CCCC1(C)C (stereo not given)
not listed: [4] | [11] | [15] | [16] | [17] | [18]
inactive: all other assays above

C=CC(=O)OCCOC(=O)CCC(=O)O
inactive: [1] | [2] | [4] | [5] | [6] | [7] | [14] | [9] | [13]

NCCCOCCOCCOCCCN
active: [2] 10.9 µM | [3] 7.7 µM
not listed: [5] | [15] | [16] | [17] | [18]
inactive: all other assays above

CCCCOC(O)CC (stereo not given)
not listed: [3] | [15] | [18]
inactive: all other assays above

CCCCCCCCCCCCCCCC(=O)OC/C=C(C)/C=C/C=C(C)/C=C/C1=C(C)CCCC1(C)C
not listed: [1] | [8] | [10] | [11] | [12] | [15] | [16] | [17]
inactive: all other assays above

O=c1[nH]cnc2ccccc12
not listed: [2] | [3] | [6] | [15] | [16] | [17] | [18]
inactive: all other assays above

Oc1ccc(O)c2c(O)cccc12
not listed: [1] | [4] | [5] | [6] | [15] | [16] | [17]
inactive: all other assays above

CC(C)CCCC(C)CCO (stereo not given)
not listed: [2] | [3] | [4] | [6] | [11] | [18]
inactive: all other assays above
